# GLP1R cytotox – cytotoxicity in counter-screen for GLP-1R inverse agonists; actives 0.13% (n = 410,000); Potency, µM (highest dose often 38.3 µM), for the others: top-dose activity change, negative = inhibition, usual class: inhibitors; HEK293 cAMP-luciferase reporter cells, luminescence, 24 h;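 note: loss of luciferase light is scored as toxicity; % is set by controls: 0 for no effect and ±100 for the full control effect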
#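 Quantitative HTS format, 1536 wells, 200 cells/uL seeded. Compounds: 23 nL, 24 h, 37 °C. Detection: luciferase reagent, luminescence at 12 min RT; decreased signal taken as cytotoxic.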
# GLP1R inv ag – GLP-1 receptor (human) inverse agonism; HEK293 GLP-1R CRE-luciferase, luminescence, 24 h; GLP-1R form is constitutively active; Potency, µM (highest dose often 38.3 µM), without a hit: at the highest dose activity change, negative = inhibition, usual class: inhibitors; actives 1.6% (n = 410,000); note: % is set by controls: 0 for no effect and ±100 for the full control effect; nearly all actives have a fitted effect of over 55% in size
#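 qHTS in 1536-well format: reporter HEK293 cells expressing constitutive GLP-1R activity in DMEM + 10% Nu serum, 24 hr with compounds at 37 deg C, luminescence read after 12 min with detection reagent.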
# mIDH1 inhibitor – human IDH1 R132H inhibition; O75874; IDH1-R132H enzyme, NADPH consumption, diaphorase/resazurin fluorescence; Potency, µM (titrated, usually from 76.6 µM), for the others: top-dose activity change, negative = inhibition, actives largely listed as inhibitors; actives 0.093% (n = 390,000); AID 602179; note: % is set by controls: 0 for no effect and ±100 for the full control effect; nearly all actives have a fitted effect of over 65% in size
#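 IDH1-R132H (0.5 ug/mL dispensed) in pH 7.5 Tris buffer was preincubated 30 min with compound, then given a substrate mix of 0.016 mM NADPH and 2 mM alpha-KG for 80 min at room temperature; remaining NADPH was read by diaphorase/resazurin fluorescence.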
# TrxR1 substrate – rat thioredoxin reductase 1 substrate activity | Potency, µM (top dose mostly 114 µM), for the others: at the top dose activity change, negative = substrate turnover | actives 0.01% (n = 390,000) | O89049 | AID 588456 | purified TrxR1 substrate turnover, NADPH consumption readout; note: % is set by controls: 0 for no effect and ±100 for the full control effect; nearly all actives have a fitted effect of over 50% in size
# Target sequence (O89049 whole entry, looked up): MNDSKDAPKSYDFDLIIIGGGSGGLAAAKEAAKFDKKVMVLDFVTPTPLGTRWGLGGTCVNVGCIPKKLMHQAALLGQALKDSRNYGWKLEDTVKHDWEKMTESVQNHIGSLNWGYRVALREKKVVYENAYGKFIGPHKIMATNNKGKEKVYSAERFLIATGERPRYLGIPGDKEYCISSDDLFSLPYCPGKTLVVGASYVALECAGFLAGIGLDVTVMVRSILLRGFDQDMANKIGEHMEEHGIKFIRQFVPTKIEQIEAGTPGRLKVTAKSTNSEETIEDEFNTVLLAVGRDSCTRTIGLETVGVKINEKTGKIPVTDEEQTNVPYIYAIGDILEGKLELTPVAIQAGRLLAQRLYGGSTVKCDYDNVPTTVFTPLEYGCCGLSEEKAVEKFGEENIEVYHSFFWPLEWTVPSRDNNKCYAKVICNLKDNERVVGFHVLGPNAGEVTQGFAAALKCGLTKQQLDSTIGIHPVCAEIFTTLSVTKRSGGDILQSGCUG
#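 Rat TrxR1, dispensed at 90 nM, was prereduced with 400 uM NADPH (final) for 5 min at ~22 deg C, then incubated with compound 15 min before 400 uM selenite. A first-read NADPH fluorescence drop versus no-compound background flagged substrates.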
# GLP-1R agonist – activates the human GLP-1 receptor; P43220; HEK293 GLP-1R CRE-luciferase, luminescence, 4-6 h; cells express a hypersensitive GLP-1R form; Potency, µM (doses to about 45.6 µM), without a hit: at the highest dose activation, usual class: activators; actives 0.007% (n = 380,000); note: % of control where 0% means no effect
# TrxR1 inh – blocks rat thioredoxin reductase 1; actives 1% (n = 390,000); AID 588453; Potency, µM (doses to about 114 µM), without a hit: top-dose activity change, negative = inhibition, most hits filed as inhibitors; recombinant rTrxR1, NADPH fluorescence consumption, selenite substrate; O89049; note: % is set by controls: 0 for no effect and ±100 for the full control effect; nearly all actives have a fitted effect of over 65% in size
#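 Rat TrxR1 (90 nM in the dispensed reagent) was pre-reduced with 400 uM NADPH for 5 min at room temperature, then incubated with compound for 15 min. After 400 uM selenite was added, NADPH fluorescence (Ex 340/Em 450 nm) was followed for 8 min.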
# * marks the source's active call; other numbers are inactive results; ? = inconclusive; . = no result shown; [ ] = remark or other dose. Compounds with a hit are over-represented: about 2.7% of the library has one in this group of screens. Calls come from the whole dose curve; as a rule, active = well fitted curve in the direction sought with a large enough effect; inconclusive = small, poorly fitted or top-dose-only effect, or another doubt; inactive = no such curve, though single readings can be large; an effect the other way counts as inactive or inconclusive. Potency is the fitted concentration of half-maximal effect.
SMILES,GLP1R cytotox,GLP1R inv ag,mIDH1 inhibitor,TrxR1 substrate,GLP-1R agonist,TrxR1 inh
CC(=O)c1cccc(NC(=O)CCS(=O)(=O)c2ccc3c(c2)n(C)c(=O)c(=O)n3C)c1,-2%,6%,.,2%,.,?
CCOC(=O)Cc1ccc(NC(=O)N2CC(C)Oc3ccc(Cl)cc32)cc1 (configuration not stated),4%,?,14%,0%,.,2%
Cn1c(=O)n(-c2ccc(Br)cc2F)c(=O)c2sc3ccccc3c21,-3%,-6%,9%,0%,1%,10%
COc1ccc(OC)c(NC(=O)CSc2nnc(C3CCCCC3)n2-c2ccccc2)c1,2%,4µM*,21%,-6%,6%,-2%
O=c1c(C(c2ccc(Br)cc2)c2c(O)nc3n(c2=O)CCCS3)c(O)nc2n1CCCS2,-1%,14%,0%,?,9%,7.1µM*
CC(C)c1ccc(NC(=O)c2ccc(F)c(S(=O)(=O)N3CCc4ccccc43)c2)cc1,1%,-20%,9%,-2%[57.1 µM],.,18%[57.1 µM]
CCOC(=O)c1sc(NC(=S)NC(=O)CC(C)C)cc1C,?,10µM*,3%,-9%,4%,-9%
O=C1N/C(=C/c2ccc(N3CCCC3)cc2)C(=O)N1c1ccccc1,-5%,13%,2%,-2%,2%,7%
CCc1nn(CC(=O)NCCCOC)c(=O)c2cc3occc3n12,0%,2%,0%,-1%,.,-6%
O=C(NC(=S)N1CCN(c2ccc(C(F)(F)F)cc2[N+](=O)[O-])CC1)c1cccs1,10µM*,0%,6%,-9%,-16%,-24%
COc1ccc(OC)c(C2C(C(C)=O)=C(O)C(=O)N2CCN2CCOCC2)c1 (configuration not stated),-1%,-7%,8%,-1%,-9%,-27%
CCN1C(=O)[C@H]2[C@@H](c3ccc(-c4cccc(Cl)c4)c(OC)c3)N[C@@](CC(C)C)(C(=O)OC)[C@H]2C1=O,-2%,7.9µM*,-3%,13%[57.1 µM],-6%,4%[57.1 µM]
CCN1CCOC(=O)C1CC(=O)Nc1cc(C)cc(C)c1 (configuration not stated),9%,0%,-2%,-4%,.,11µM*
Cc1ccc(S(=O)(=O)c2nc(S(C)(=O)=O)sc2N2CCC(C)CC2)cc1,-9%,56%,-3%,5%,7%,13µM*
O=S(=O)(NCC(c1ccco1)S(=O)(=O)c1cccs1)c1ccc(Cl)cc1 (configuration not stated),8%,-20%,-8%,4%[57.1 µM],.,0.63µM*
COc1ccc2[nH]c3c(NCCC4=CCCCC4)ncnc3c2c1,?,5µM*,-7%,13%[57.1 µM],7%,27%[57.1 µM]
CCC(Oc1ccccc1F)C(=O)Nc1c(C(=O)c2ccccc2)oc2ccccc12 (configuration not stated),2%,-1%,-15%,2%,.,26%
O=C(/C=C/c1ccccc1)OCc1ccccc1,.,.,.,.,16%,.
Cc1ccc(CNC(=O)CSc2ncc(S(=O)(=O)c3ccc(C)c(Cl)c3)c(=O)[nH]2)cc1,2%,10%,-17%,2%[57.1 µM],-4%,20%[57.1 µM]
c1ccc(-c2cc(-c3ccc(N4CCOCC4)cc3)nc3ccccc23)cc1,38%,8%,0%,37%,8%,39%
Cc1nc(-c2ccc(C)c(N3CCN(C(=O)Nc4cccc(Cl)c4C)CC3)c2)no1,0%,4.5µM*,5%,5%[57.1 µM],-4%,15%[57.1 µM]
Cc1cc(C)cc(NC(=O)c2sc3nc(-c4ccccc4)cn3c2C)c1,?,?,7%,1%[57.1 µM],.,12%[57.1 µM]
Cc1ccc2onc(CC(=O)N3CCN(c4ccccc4)CC3)c2c1,2%,1%,8%,-10%,.,-2%
Cc1nc2ccccc2c(N)c1C(=O)/C=C/c1ccccc1,?,10µM*,-11%,2%,-3%,-1%
COc1cc(-c2nnc(SCC3(c4ccc(Br)cc4)OCCO3)o2)cc(OC)c1OC,9%,4µM*,9%,16%,4%,35%
SMILES,GLP1R cytotox,GLP1R inv ag,mIDH1 inhibitor,TrxR1 substrate,GLP-1R agonist,TrxR1 inh
Cc1c(Cl)cccc1NC(=O)c1ccc2c(c1)nnn2C1CCCC1,-21%,?,3%,-13%[57.1 µM],.,-19%[57.1 µM]
O=C(/C=C/c1ccco1)NCc1ccco1,-1%,2%,9%,-6%,10%,71µM*
COc1nccnc1NS(=O)(=O)c1ccc(NC(=S)NC(=O)/C=C/c2ccc(F)cc2)cc1,18%,17%,14%,-2%,-2%,?
Nc1cc(Nc2ccccc2)c2nonc2c1[N+](=O)[O-],-22%,41%,0%,6%,12%,1%
Cc1cc(=O)[nH]c(SCC(=O)c2ccc(O)c(O)c2)n1,-13%,10%,-11%,-20%,-2%,56µM*
COC(=O)N/N=C/c1cn(CC(C)COc2ccccc2)c2ccccc12 (configuration not stated),-27%,10µM*,-1%,-9%,-7%,10%
Cc1cccc(Cn2c(=O)n(CCc3ccccc3)c(=O)c3c(C)c(C)sc32)c1,1%,8%,.,4%,.,37%
CCOC(=O)c1cnn(-c2ccc(Cl)cc2)c1C1CCN(C(=O)OC(C)(C)C)CC1,15%,10µM*,-3%,-8%[57.1 µM],-3%,23%[57.1 µM]
CCN(CC)S(=O)(=O)c1cccc(NC(=O)CNC2CCCCCC2)c1,-4%,7.9µM*,6%,6%,-7%,34%
COc1ccccc1CNc1nc(Nc2ccc(C)cc2C)c2sccc2n1,-13%,10µM*,.,.,0%,.
CC(Oc1cccc(Cl)c1)C(=O)Nc1ccccc1N1CCCCC1 (configuration not stated),0%,?,-4%,-5%,6%,10%
Nc1nc(-c2ccc(Cl)cc2)c(S(=O)(=O)c2ccccc2)s1,6%,8.9µM*,26%,-7%,6%,13%
N/C(=N\OC(=O)COc1ccc(Cl)cc1Cl)c1ccccn1,12%,?,-12%,-6%,-6%,13%
NS(=O)(=O)c1ccc(CNC(=O)/C=C/c2ccco2)cc1,7%,33%,1%,5%,-5%,18µM*

# Compound activity (PubChem BioAssay)
